From PubChem BioAssay AID540317 (National Center for Advancing Translational Sciences (NCATS), 2011) come the findings set out here.

Out of some 390,000 compounds screened, about 2,200 (0.56%) were called active. Inconclusive results (about 3%) are left out. Only a selection was taken, and actives are over-represented in it overall. A number with no mark means an inactive call. Calls follow the shape of the dose curve; as a rule, active = well fitted inhibition curve with a large enough effect; inconclusive = small, poorly fitted or top-dose-only effect; inactive = no such curve, though single readings can be large or run the other way.
Potency is read from the fitted curve at half-maximal effect.

Chromobox protein homolog 1 (Homo sapiens), sequence (P83916 whole entry, looked up): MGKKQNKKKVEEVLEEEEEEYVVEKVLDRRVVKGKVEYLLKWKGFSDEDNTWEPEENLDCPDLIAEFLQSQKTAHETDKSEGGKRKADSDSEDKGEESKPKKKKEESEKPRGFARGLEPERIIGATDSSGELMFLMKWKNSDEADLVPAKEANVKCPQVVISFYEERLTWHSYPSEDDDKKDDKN

This test concerns the target Chromobox protein homolog 1 (Homo sapiens) (UniProt P83916). The experiment in a line: HTS for Inhibitors of HP1-beta Chromodomain Interactions with Methylated Histone Tails. Also: nearly all actives have a fitted effect of over 70% in size. Conditions: AlphaScreen HP1-beta / biotin-H3K9me3 peptide binding; series mostly up to 114 µM; activity change, negative = inhibition: at the top concentration. The procedure, abridged:
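Compound inhibition of the preformed complex between 50 nM HP1-beta and 50 nM biotinylated H3K9me3 peptide was read by AlphaScreen. Buffer was PBS pH 7.4 with 0.01% Tween-20. Incubations ran 30 min at room temperature, with 10 ug/mL donor/acceptor beads.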
On to `COc1cccc(-c2nc(CS(=O)(=O)CC(=O)N3CCN(c4cc(C)ccc4C)CC3)c(C)o2)c1`, for which the “activity change, negative = inhibition” value is 15.8%. On the same count and under the same terms, for `Cc1ccc(C(=O)COC(=O)CCCC(=O)NC2CCCCC2)cc1[N+](=O)[O-]` the value was 19.2%. Consider `COc1ccc(OCCCn2c(C3CC(=O)N(c4ccc(F)cc4)C3)nc3ccccc32)cc1` (stereo not given), for which the “activity change, negative = inhibition” value was 23%. Consider `Cc1ccc(Cl)cc1NC(=O)CN1CCN(S(=O)(=O)N2CCOCC2)CC1`, for which the “activity change, negative = inhibition” value was -17.4%.

For the compound `c1ccc(CSc2nnc(-c3ccco3)c(-c3ccco3)n2)cc1`, the Potency is 39.8 µM (active). `CCc1ccc(OCCCn2c(CCCNC(=O)C3CCCCC3)nc3ccccc32)cc1`: the “activity change, negative = inhibition” value is 27.3% [at 57 µM]. As to `CCN(CC)C(=O)CSc1nc2cc3c(cc2c(=O)n1CCCC(=O)NCc1ccc2c(c1)OCO2)OCO3`, the “activity change, negative = inhibition” value was 35.7%. Same read-out and setting: for `CCc1ccc(NC(=O)CCCc2nnc3n(CCCOC)c(=O)c4sccc4n23)cc1` the value was 4.92%. With `Cc1ccc(Nc2cc(C)nc3c(C)ccc([N+](=O)[O-])c23)cc1`, the Potency is 22.4 µM (active). For `CN(C)c1ccc(/C=C/C(=O)c2ccc(C(C)(C)C)cc2)cc1[N+](=O)[O-]`, the Potency was 31.6 µM (active). Consider `CCCCc1nn2c(=O)cc(COC(=O)c3ccccc3NC(=O)C(C)(C)C)nc2s1`, for which the “activity change, negative = inhibition” value is 32.6%. Regarding `Cc1ccc(NC2=NC(c3ccccc3)n3c(nc(C)cc3=O)N2)cc1` (stereo not given), the “activity change, negative = inhibition” value was 41.3%. Same read-out and setting: then `COc1ccc(C(=O)COC(=O)CCCC(=O)Nc2cc(C(F)(F)F)ccc2Cl)cc1`, with 29.1%; and `OCC(CO)(CO)NCc1ccc(-c2ccccc2)cc1`, with 16.6%. Consider `O=[N+]([O-])c1ccc(N/N=C2/CCCCC2c2ccccn2)c([N+](=O)[O-])c1` (stereo not given), for which the Potency is 35.5 µM (active). Turning to `COc1ccc(Cl)cc1NC(=O)CN(C)C(=O)CNC(=O)C12CC3CC(CC(C3)C1)C2`, the “activity change, negative = inhibition” value was 9.71%.

Turning to `Cc1ccc(C)c(Nc2nnc(-c3ccc(C)c(S(=O)(=O)N4CCCCC4)c3)c3ccccc23)c1`, the “activity change, negative = inhibition” value was 26.8%. Still for that read-out and setting: then `CC1(C)CCc2cc(S(=O)(=O)N3CCN(c4nc(-c5cccs5)nc5ccccc45)CC3)ccc2O1`, with 19.3%. With `CSc1nnc(SCc2nc3sc(C(=O)O)c(C)c3c(=O)[nH]2)s1`, the Potency was 50.1 µM (active). In the case of `Cc1cc(C)cc(NS(=O)(=O)c2ccc3[nH]cc(C(=O)N4CCCCC4)c(=O)c3c2)c1`, the “activity change, negative = inhibition” value is 7.14%.

As to `CCOC(=O)c1cc(-c2ccc(OC)c(S(=O)(=O)Nc3ccc(OC)cc3OC)c2)on1`, the “activity change, negative = inhibition” value was 32.8%. The same measure, in the same setting: for `CCOc1ccc(S(=O)(=O)c2cn(Cc3ccc(OC)cc3)c3ccc(F)cc3c2=O)cc1` the value was 43.2%. Regarding `Cc1cccc(-n2ncc(C(=O)N3CCc4ccccc4C3)c2C2CCN(C(=O)OC(C)(C)C)CC2)c1`, the “activity change, negative = inhibition” value was 28.4%. Still for that read-out and setting: then `Cc1ccc(-c2nnc3ccc(SCC(N)=O)nn23)cc1`, with 32%; and `Cc1ccc(Cl)cc1NC(=O)CCS(=O)(=O)c1ccc(Br)s1`, with -9.23%. As for `C=CCn1c(CCc2ccc(OC(C)C)cc2)n[nH]c1=S`, the “activity change, negative = inhibition” value is 9.44%. Same read-out and setting: for `O=C1C2C(c3ccccc3)CC=CC2C(c2ccoc2)N1Cc1ccccc1` (stereo not given) the value was 5.79%; for `Cc1ccc(Cl)cc1NC(=O)CSc1nccn1C`, -1.93%. On to `COc1ccc(C(CCN2CCOCC2)c2c(OC)cc(OC)c3c2OC(=O)CC3c2ccc(OC)cc2)cc1` (stereo not given), for which the “activity change, negative = inhibition” value was -21.1%. Same read-out and setting: for `CCOc1ccccc1NC(=O)Cn1c2ncccc2c(=O)n1-c1ccc(C)c(C)c1` the value was 15.2%; for `COc1cccc(CNC(=O)CSc2c3c(nc4cc(Cl)ccc24)CCCC3)c1`, 47.5%; for `Cc1csc2nc(COC(=O)c3ccccc3NC(=O)c3ccccc3Cl)cc(=O)n12`, -3.59%. With `N#Cc1c(N2CCCCC2)nc(N)c2c(N)nc(SCC(=O)O)cc12`, the Potency was 35.5 µM (active). Regarding `CN(C)c1ccc(Nc2c3c4c(cccc4n(C)c2=O)C(=O)c2ccccc2-3)cc1`, the Potency was 4.47 µM (active). Consider `Cc1cccc(N2CCN(C(=O)c3ccc(Nc4nc5ccccc5n5nnnc45)cc3)CC2)c1C`, for which the “activity change, negative = inhibition” value is 11.1%. Consider `COc1ccc(Cc2nc3ccc(C(=O)NCc4ccccc4C)cc3o2)cc1`, for which the “activity change, negative = inhibition” value was 25.6% [at 57 µM]. On the same count and under the same terms, for `O=S(=O)(c1ccccc1)c1nc(-c2ccc(Cl)cc2Cl)oc1N1CCCCC1` the value was -21.6% [at 57 µM]; for `CCOC(=O)C1C(=O)C=C(c2ccc(OC)cc2)CC1c1ccco1` (stereo not given), -12.5%; for `CC(C)C12CN3CC(C(C)C)(CN(C1)C3c1ccc(OCc3ccccc3)cc1)C2=O` (stereo not given), 4.34%. `COc1cc(C(=S)NCc2ccccc2)cc(Br)c1O`: the Potency is 7.94 µM (active). For `COc1ccc(Cl)cc1NC(=O)CN(C)Cc1ccc(OC)c(OC)c1`, the Potency was 39.8 µM (active). For `C=CC(=O)Nc1ccc(Nc2ccnc(Nc3ccc(N4CCN(C)CC4)cc3)n2)cc1`, the Potency was 44.7 µM (active).

With `COc1cccc(N2CC(NC(=O)/C=C\c3ccccc3)CC2=O)c1` (stereo not given), the “activity change, negative = inhibition” value is 5.02%. Same read-out and setting: for `O=C(CC1SC(N2CCOCC2)=NC1=O)Nc1ccccc1F` (stereo not given) the value was 59.6%; for `Cc1ccc2cccc(NC(=O)c3cccc4ccccc34)c2n1`, 87.3%. Take `COc1ccc(Cl)cc1NC(=O)CN(C)CC(=O)Nc1ccc2c(c1)OCO2`: the “activity change, negative = inhibition” value is 26.1%. On the same count and under the same terms, then `COc1cccc(CNC(=O)C2CCC(CNS(=O)(=O)c3cccs3)CC2)c1` (stereo not given), with 29%. Still for that read-out and setting: for `COC(=O)CCc1ccccc1S(=O)(=O)N(CCC(=O)OC)Cc1ccccc1` the value was -5.53%. In the case of `CC(C)(C)C(=O)OCc1nc(-c2ccc(O)c(O)c2)cs1`, the Potency was 70.8 µM (active). For `NS(=O)(=O)c1cc(C(=O)OCC(=O)NNC(=O)c2ccccc2)ccc1Cl`, the “activity change, negative = inhibition” value was 20.8%.
